In the library only some 4.7% were active in any assay of this set; here they are far more common.
SKKanGAS inh: S. pyogenes SKKanGAS growth inhibitors in kanamycin, primary screen, streptokinase expression inhibitor project, SKKanGAS strain, BacTiter-Glo luminescence. AID 1662, 2009. 6 h. inhibition, % at 7.5 µM. 1.3% of 300,000 active;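 active means mean replicate score, as percent of positive control median, at least 50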;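 further: strain carries kanamycin resistance gene driven by streptokinase promoter and grows in 40 µg/ml kanamycin; loss of luminescence reflects streptokinase promoter inhibition or plain growth inhibition; 0% = median of DMSO wells and 100% = positive control at its reference dose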
PfHsp90 yeast 2: growth inhibition of PfHsp90-expressing yeast, primary screen, antimalarial PfHsp90 inhibitor project, S. cerevisiae, BacTiter-Glo luminescence, single point, set 2. 0.32% of 310,000 active. BacTiter-Glo ATP, 48 h; yeast lacking PDR1 and PDR3 efflux regulators. AID 504621, 2011. inhibition, % at 9.4 µM;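 active means every replicate shows inhibition above about 80%, whatever the replicate mean, limit read from the data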;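 further: 0% = DMSO neutral controls and 100% = 20 µM radicicol positive controls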
tim10-1 inh: growth inhibitors of tim10-1 mutant yeast, primary screen, luminescence, uHTS. S. cerevisiae tim10-1 ts strain growth, BacTiter-Glo, 24 h. inhibition, % at 20 µM. 2.2% of 330,000 active. AID 463190, 2010;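 active means inhibition of at least 40%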;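 further: mutant grown at 25 °C; 0% = DMSO wells with yeast and 100% = wells holding no yeast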
TIM10 inh: growth inhibitors of isogenic TIM10 control yeast, primary screen, counter-screen for tim10-1 yeast inhibitor project, luminescence, uHTS; S. cerevisiae TIM10 strain growth, BacTiter-Glo luminescence, 24 h; inhibition, % at 10 µM; AID 463195, 2010; 1.4% of 330,000 active;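 active means inhibition of 40% or more at the single tested concentration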;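 further: wild-type TIM10 isogenic control strain grown at permissive 25 °C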
Calb FLC: C. albicans growth inhibition with fluconazole, primary screen, CaCi-2 strain, Alamar Blue fluorescence | AID 1979, 2009 | C. albicans CaCi-2 (fluconazole-resistant clinical isolate) + fluconazole, 48 h | growth inhibition, % (no concentration beside the values) | 0.57% of 300,000 active;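 active means growth inhibition above about 58% in most replicates, limit read from the data, passing the limit was not always enough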;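 further: all wells also contain fluconazole at 8 µg/ml as a sub-toxic cotreatment; 0% = median of DMSO wells and 100% = median of geldanamycin control wells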
tim23-1 inh: growth inhibitors of tim23-1 mutant yeast, primary screen, luminescence, uHTS. AID 463212, 2010. 1.3% of 330,000 active. inhibition, % at 20 µM. S. cerevisiae tim23-1 growth, BacTiter-Glo luminescence, 24 h;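 active means growth inhibition of the mutant yeast at or above 50%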;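 further: temperature-sensitive mutant grown at 25 °C; plate controls were DMSO-treated mutant yeast for no effect and medium wells lacking yeast for full effect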
tim10-1 conf: growth inhibitors of tim10-1 mutant yeast, confirmation, single concentration, luminescence, S. cerevisiae; shares compounds with tim10-1 inh; S. cerevisiae tim10-1 ts strain growth, BacTiter-Glo, 24 h; inhibition, % at 20 µM; 56% of 7,400 active;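 active means inhibition of yeast growth at or above a set limit in either of two repeat tests at 20 µM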;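 further: tim10-1 mutant grown at permissive 25 °C to find synthetic lethal compounds; 0% = DMSO yeast wells and 100% = medium wells without yeast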
* marks the source's active call; other numbers are inactive results.

Screening CC1CCN(C(=O)COC(=O)C2CCN(S(=O)(=O)c3ccc4c(c3)OCCO4)CC2)CC1 returned SKKanGAS inh 4.0, PfHsp90 yeast 2 -21.5, tim10-1 inh 18.1, TIM10 inh 10.6 and tim23-1 inh 25.5.
Screening COC(=O)CCC[C@H]1CC2(C[C@H](CCCO[Si](C)(C)C(C)(C)C)N1C(=O)OC(C)(C)C)OCCO2 returned PfHsp90 yeast 2 7.2, tim10-1 inh 20.4, TIM10 inh 15.5 and tim23-1 inh 16.5.
O=C(Nc1sc2c(c1C(=O)O)CCCCC2)c1ccccc1F was read as SKKanGAS inh -8.4, PfHsp90 yeast 2 -41.4, tim10-1 inh 28.6, TIM10 inh 17.5, Calb FLC 47.7 and tim23-1 inh 27.7.
Screening COc1ccc(S(=O)(=O)n2nc(OC(=O)c3ccco3)cc2N)cc1 returned SKKanGAS inh 5.3, PfHsp90 yeast 2 42.1, tim10-1 inh 41.1*, TIM10 inh -2.4, Calb FLC 13.4, tim23-1 inh 32.5 and tim10-1 conf 24.3.
`Cc1sc(NC(=O)c2ccco2)c(C(c2cccnc2)N2CCCC2)c1C` (stereo not given) gave SKKanGAS inh 8.0, tim10-1 inh 52.2*, TIM10 inh 22.1, Calb FLC -22.2, tim23-1 inh 49.2 and tim10-1 conf 45.0*.
O=C(OCc1ccccc1)c1cccc(-c2nnn(Cc3ccccc3)n2)c1 was read as SKKanGAS inh 54.6*, PfHsp90 yeast 2 7.4, tim10-1 inh 33.3, TIM10 inh 0.7, Calb FLC -1.1 and tim23-1 inh -3.3.
O=C(C=Cc1ccccc1Cl)c1ccccc1 was read as PfHsp90 yeast 2 -45.2.
C=CCc1c(C)nc(-c2ccccc2)nc1N/N=C/c1ccccc1 was read as SKKanGAS inh -2.7, PfHsp90 yeast 2 11.7, tim10-1 inh 45.8*, TIM10 inh 33.4, Calb FLC -1.3, tim23-1 inh 35.7 and tim10-1 conf 31.8*.
`Brc1ccc(N=Nc2ccc3ccccc3n2)cc1` gave SKKanGAS inh 19.3, PfHsp90 yeast 2 -20.5, tim10-1 inh 40.1*, TIM10 inh 19.0, Calb FLC 5.4, tim23-1 inh 26.5 and tim10-1 conf 25.9.
Cc1nc2cc(NS(=O)(=O)c3c(C)c(C)cc(C)c3C)ccc2s1 was read as SKKanGAS inh 9.8, PfHsp90 yeast 2 10.6, tim10-1 inh 41.9*, TIM10 inh 30.1, Calb FLC 24.9, tim23-1 inh 28.7 and tim10-1 conf 32.9*.
For Cc1ccc(NC(=O)NNS(=O)(=O)c2ccc(Br)cc2)cc1 the results were SKKanGAS inh -2.7, tim10-1 inh -9.0, TIM10 inh 2.5, Calb FLC -4.8 and tim23-1 inh -2.9.
For Cc1ccc(NC(=O)c2ccc(Cl)c(N3C(=O)C=CC3=O)c2)cc1 the results were SKKanGAS inh -1.5, PfHsp90 yeast 2 124.3*, tim10-1 inh 67.7*, TIM10 inh 26.5, Calb FLC -6.0, tim23-1 inh 12.7 and tim10-1 conf 78.8*.
`Cc1ccc(C(=O)NC(=S)Nc2ccccc2C(F)(F)F)cc1C` gave SKKanGAS inh 36.9, PfHsp90 yeast 2 -0.9, tim10-1 inh 23.1, TIM10 inh -13.5, Calb FLC 4.7 and tim23-1 inh 2.9.
CCc1cccc(N(C(=O)c2csnn2)C(C(=O)NC(C)(C)C)c2ccncc2)c1 (stereo not given) was read as SKKanGAS inh 4.0, PfHsp90 yeast 2 -11.9, tim10-1 inh 19.0, TIM10 inh -3.9, Calb FLC 2.8 and tim23-1 inh 9.6.
For Cc1cccc(Nc2nc(N)nc(-c3oc4ccccc4c3C)n2)c1 the results were SKKanGAS inh 35.4, PfHsp90 yeast 2 23.5, tim10-1 inh 41.5*, TIM10 inh 15.4, Calb FLC 6.5, tim23-1 inh 40.6 and tim10-1 conf 10.1.
CCCC[n+]1ccn(C2=C([O-])c3ccccc3C(=O)/C2=N\S(=O)(=O)c2ccccc2)c1 was read as SKKanGAS inh 59.0*, PfHsp90 yeast 2 0.2, tim10-1 inh 6.0, TIM10 inh -4.7, Calb FLC 47.4 and tim23-1 inh 15.2.
Cc1sc(NC(=O)c2ccco2)c(C(c2cccnc2)N2CCN(C)CC2)c1C (stereo not given) was read as SKKanGAS inh 1.9, PfHsp90 yeast 2 -0.4, tim10-1 inh 9.7, TIM10 inh -0.6, Calb FLC -14.8 and tim23-1 inh 24.1.
`CCCn1nc(NS(C)(=O)=O)c2cc3cccc(C)c3nc21` gave SKKanGAS inh -1.9, tim10-1 inh 42.4*, TIM10 inh 27.3, Calb FLC 36.0, tim23-1 inh 34.1 and tim10-1 conf 35.0*.
`O=C1[C@@H](Oc2ccccc2)[C@@H](c2ccccc2)N1c1ccccc1` gave PfHsp90 yeast 2 -20.1, tim10-1 inh 18.2, TIM10 inh 0.6 and tim23-1 inh 33.7.
N#Cc1ncccc1CCc1cccc(Cl)c1 was read as SKKanGAS inh -5.0, PfHsp90 yeast 2 -0.3, tim10-1 inh 13.6, TIM10 inh 21.4, Calb FLC 5.6 and tim23-1 inh 28.9.
C/C(=N\NC(=O)CNc1cccc(C(F)(F)F)c1)c1ccc(Br)cc1 was read as SKKanGAS inh -13.4, PfHsp90 yeast 2 9.5, tim10-1 inh 27.2, TIM10 inh 11.8, Calb FLC 8.7 and tim23-1 inh 11.6.
Screening N#C/C(=C\c1cc2ccccc2nc1N1CCOCC1)C(=O)Nc1ccc(N2CCOCC2)cc1 returned SKKanGAS inh 2.2, PfHsp90 yeast 2 10.4, tim10-1 inh 8.0, TIM10 inh 18.3, Calb FLC 0.7 and tim23-1 inh 28.8.
`CCOC(=O)CCc1c(C)n(CC)c2cc(-c3ccccc3OC)nn2c1=O` gave SKKanGAS inh 3.3, PfHsp90 yeast 2 21.6, tim10-1 inh 41.7*, TIM10 inh 32.1, Calb FLC -5.2, tim23-1 inh 20.9 and tim10-1 conf 24.9.
COc1ccc(CNCc2ccc(C(F)(F)F)cc2)cc1OC was read as SKKanGAS inh -1.4, PfHsp90 yeast 2 -10.0, tim10-1 inh 0.9, TIM10 inh -0.8, Calb FLC -7.7 and tim23-1 inh 15.0.
Screening Cc1nc2cc(C(F)(F)F)ccc2n1CCNc1nc(-c2ccc(F)cc2)cs1 returned SKKanGAS inh 14.5, PfHsp90 yeast 2 -22.4, tim10-1 inh 45.8*, TIM10 inh 12.8, Calb FLC 5.8, tim23-1 inh 15.1 and tim10-1 conf 22.4.

Screening data deposited in PubChem BioAssay by several laboratories.
